# Measured values reported in PubChem BioAssay (NCATS).
# Records with an inconclusive call do not appear. Where a call stands in place of a potency, no number is given. The source made the active and inactive calls. Calls follow the shape of the dose curve; as a rule, active = well fitted curve in the direction sought with a large enough effect; inconclusive = small, poorly fitted or top-dose-only effect, or another doubt; inactive = no such curve, though single readings can be large; an effect the other way counts as inactive or inconclusive.
# How the values were obtained:
# [1] = molecular target: Glutathione peroxidase 1 (Homo sapiens) (UniProt P07203); assay: Primary qHTS Assay for Inhibitors of Recombinant Selenoprotein Glutathione Peroxidase 1 (GPX1) (AID 1845191); also: nearly all actives have a fitted effect of over 65% in size; also: potency is read from the fitted curve at half-maximal effect
# How it was run: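 GR-coupled readout: NADPH consumption tracked by fluorescence, ex 340/em 450 nm, at t=0 and after 15 min at RT. Final mix 10 nM GPX1, 1 mM GSH, 0.5 mM CHP, 0.5 mM NADPH, 100 nM GR, 0.01% BSA, following 30 min enzyme–compound preincubation.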
# [2] = molecular target: Phospholipid hydroperoxide glutathione peroxidase GPX4 (Homo sapiens) (UniProt P36969); assay: Primary qHTS Assay for Inhibitors of Recombinant Selenoprotein Glutathione Peroxidase 4 (GPX4) (AID 1845192); also: nearly all actives have a fitted effect of over 65% in size
# How it was run: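 Steps: GPX4 plus compound, 30 min RT; add GR/GSH/NADPH master mix; start with cumene hydroperoxide; read 340/450 nm fluorescence at 0 and 15 min. Finals were 200 nM GPX4, 1 mM GSH, 0.5 mM CHP, 0.5 mM NADPH, 100 nM GR.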
# [3] = molecular target: Luciferin 4-monooxygenase (Photinus pyralis) (UniProt P08659); assay: Primary firefly luciferase (FLuc) qHTS assay for identification of artifact compounds. (AID 1845220); details: outcome: dose series up to 54.1 µM; also: nearly all actives have a fitted effect of over 60% in size
# How it was run: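 Enzymatic FLuc inhibition assay: compounds pre-exposed to luciferin/ATP (10 uM each) for 15 min, then purified P. pyralis enzyme at 10 nM added. Read-out: luminescence at 5 min.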
# [4] = Primary fluorescence-based thiol-reactive (MSTI) qHTS assay for identification of artifact compounds. (AID 1845221);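 also: series mostly up to about 54 µM; thiol-reactive compounds lower the probe fluorescence signal; nearly all actives have a fitted effect of over 65% in size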
# How it was run: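 MSTI probe at 4 uM final in 2% DMSO/PBS pH 7.4; compounds, 1 h at room temperature in dark. Fluorescence Ex/Em 525/598 nm, normalised to Acetyl-MSTI and MSTI, fitted to 4-parameter Hill.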
# [5] = system: Nanoluciferase (engineered Oplophorus gracilirostris luciferase); assay: Primary Nanoluciferase (NLuc) qHTS assay for identification of artifact compounds. (AID 1845222);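 also: NLuc secreted into diluted conditioned medium of S16 cells; series mostly up to about 54 µM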
# How it was run: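 S16 cell supernatant NLuc, 1:55; cpds qHTS; 15 min RT dark; Nano-Glo substrate 1:100, 5 min; luminescence; Hill fit of % inhibition.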
# [6] = Primary redox qHTS assay for identification of artifact compounds. (AID 1845223)
# How it was run: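 Redox-cycling detection via DTT (250 uM final) oxidation coupled to Amplex Red (25 uM)/HRP (250 mU/mL) in HBSS. 15 min preincubation plus 30 min after DTT, room temperature. Ex/Em 525/598 nm; 4-parameter Hill fit against DMSO and 10 uM DA3003.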
# Chain of Phospholipid hydroperoxide glutathione peroxidase GPX4 (Homo sapiens) (P36969 whole entry, looked up): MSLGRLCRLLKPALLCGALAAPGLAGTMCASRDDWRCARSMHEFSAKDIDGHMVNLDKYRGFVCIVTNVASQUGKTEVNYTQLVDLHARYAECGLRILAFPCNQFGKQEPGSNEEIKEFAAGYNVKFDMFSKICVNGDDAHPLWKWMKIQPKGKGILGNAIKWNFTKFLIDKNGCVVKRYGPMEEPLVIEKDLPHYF
# Chain of Glutathione peroxidase 1 (Homo sapiens) (P07203 whole entry, looked up): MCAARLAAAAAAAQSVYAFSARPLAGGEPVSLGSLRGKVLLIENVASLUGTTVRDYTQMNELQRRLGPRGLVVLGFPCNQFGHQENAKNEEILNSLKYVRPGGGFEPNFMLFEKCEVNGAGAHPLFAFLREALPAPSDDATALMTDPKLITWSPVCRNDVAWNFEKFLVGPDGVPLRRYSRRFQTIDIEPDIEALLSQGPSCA
structure (smiles),measurement,setting,value
CCCCCN=C(N)N/N=C/c1c[nH]c2ccc(OC)cc12,Potency,[1],inactive
same,Potency,[2],inactive
CN(C)CCN1C(=O)c2ccccc2N(C)c2ccccc21,Potency,[1],inactive
same,Potency,[2],inactive
NC1CCN(c2nc3c(cc2F)c(=O)c(C(=O)O)cn3-c2ccc(F)cc2F)C1 (centres undefined),Potency,[1],inactive
same,Potency,[2],inactive
CNCCc1ccccn1,Potency,[1],inactive
same,Potency,[2],inactive
CCO[C@@H]1O[C@H](C(COCc2ccccc2)OCc2ccccc2)[C@H](OCc2ccccc2)[C@H]1O (some centres undefined),Potency,[1],inactive
same,Potency,[2],inactive
CCOc1ccccc1C(N)=O,Potency,[1],inactive
same,Potency,[2],inactive
CCCCCCCCCCCCSCCOCCO,Potency,[1],inactive
same,Potency,[2],inactive
CCOc1ccc(NC(C)=O)cc1,Potency,[1],inactive
same,Potency,[2],inactive
CCOC(=O)[C@H](CCc1ccccc1)N[C@@H](C)C(=O)N1[C@H](C(=O)O)C[C@@H]2CCC[C@@H]21,Potency,[1],inactive
same,Potency,[2],inactive
CC(=O)OCC(=O)[C@H]1CC[C@H]2[C@@H]3CCC4=CC(=O)CC[C@]4(C)[C@H]3CC[C@]12C,Potency,[1],inactive
same,Potency,[2],inactive
CC[N+](C)(CC)CCOC(=O)C(O)(c1ccccc1)C1CCCCC1 (centres undefined),Potency,[1],inactive
same,Potency,[2],inactive
CCOCCn1c(N2CCCN(C)CC2)nc2ccccc21,Potency,[1],inactive
same,Potency,[2],inactive
CCCCCCCCCCC[C@@H](C[C@@H]1OC(=O)[C@H]1CCCCCC)OC(=O)[C@H](CC(C)C)NC=O,Potency,[1],inactive
same,Potency,[2],inactive
Cc1ccc(O)c([C@H](CCN(C(C)C)C(C)C)c2ccccc2)c1,Potency,[1],inactive
same,Potency,[2],inactive
NC(=O)c1ccccc1O,Potency,[1],inactive
same,Potency,[2],inactive
C/C=C/c1ccc(O)c(OC)c1,Potency,[1],inactive
same,Potency,[2],inactive
C[N+]12CCC(CC1)C(OC(=O)C(O)(c1ccccc1)c1ccccc1)C2 (centres undefined),Potency,[1],inactive
same,Potency,[2],inactive
Clc1cccc(C(c2ccc3nc[nH]c3c2)n2ccnc2)c1 (centres undefined),Potency,[1],inactive
same,Potency,[2],inactive
NC(=O)C1(N2CCCCC2)CCN(CCCC(=O)c2ccc(F)cc2)CC1,Potency,[1],inactive
same,Potency,[2],inactive
Cc1ccc(-c2ncc(Cl)cc2-c2ccc(S(C)(=O)=O)cc2)cn1,Potency,[1],inactive
same,Potency,[2],inactive
CC(C)[C@@H]1CC[C@@H](C)CC1=O,Potency,[1],inactive
same,Potency,[2],inactive
COc1cc(C)nc(-n2nc(C)cc2OC)n1,Potency,[1],inactive
same,Potency,[2],inactive
COc1ccc(CN(CCN(C)C)c2ncccn2)cc1,Potency,[1],inactive
same,Potency,[2],inactive
c1ccc(CC2=NCCN2)cc1,Potency,[1],inactive
same,Potency,[2],inactive
CCC1Nc2cc(Cl)c(S(N)(=O)=O)cc2S(=O)(=O)N1 (centres undefined),Potency,[1],inactive
same,Potency,[2],inactive
CCC1NC(=O)c2cc(S(N)(=O)=O)c(Cl)cc2N1 (centres undefined),Potency,[1],inactive
same,Potency,[2],inactive
C[C@@]12C(=O)OC(=O)[C@]1(C)C1CCC2O1,Potency,[1],inactive
same,Potency,[2],inactive
Cc1cc(NS(=O)(=O)c2ccc(N)cc2)nc(C)n1,Potency,[1],inactive
same,Potency,[2],inactive
N/C(=N\N=C\c1ccc(Cl)cc1)N/N=C/c1ccc(Cl)cc1,Potency,[1],inactive
same,Potency,[2],inactive
COc1cc(NS(=O)(=O)c2ccc(N)cc2)ncn1,Potency,[1],inactive
same,Potency,[2],inactive
O=S(=O)(O)c1ccc(O)cc1,Potency,[1],inactive
same,Potency,[2],inactive
N[C@H](C(=O)O)[C@@H](O)c1ccc(O)c(O)c1,Potency,[1],inactive
same,Potency,[2],inactive
O=c1[nH]c(=O)n([C@H]2C[C@H](O)[C@@H](CO)O2)cc1F,Potency,[1],inactive
same,Potency,[2],inactive
FC(F)(F)C(F)(F)C(F)(F)C(F)(F)C(F)(F)C(F)(F)C(F)(F)C(F)(F)Br,Potency,[1],inactive
same,Potency,[2],inactive
CCCN(CCC)S(=O)(=O)c1ccc(C(=O)O)cc1,Potency,[1],inactive
same,Potency,[2],inactive
CN1CCc2cccc3c2[C@H]1Cc1ccc(O)c(O)c1-3,Potency,[1],inactive
same,Potency,[2],inactive
CCCCC(CC)COC(=O)c1ccc(N(C)C)cc1 (centres undefined),Potency,[1],inactive
same,Potency,[2],inactive
CC(C(=O)O)c1cccc(Oc2ccccc2)c1 (centres undefined),Potency,[1],inactive
same,Potency,[2],inactive
CC(C)(C)NC[C@H](O)COc1cccc2c1CCCC2=O,Potency,[1],inactive
same,Potency,[2],inactive
O=C1C(CCS(=O)c2ccccc2)C(=O)N(c2ccccc2)N1c1ccccc1 (centres undefined),Potency,[2],inactive
O=C(O)P(=O)(O)O,Potency,[2],inactive
CC(=O)Nc1ccc(CC(=O)O)cc1,Potency,[1],inactive
same,Potency,[2],inactive
O=C(NC1CCN(CCc2c[nH]c3ccccc23)CC1)c1ccccc1,Potency,[2],inactive
CCOc1cc(OCC)c(C(=O)CCC(=O)O)cc1OCC,Potency,[2],inactive
CC(=O)Nc1ccc(S(=O)(=O)Nc2ccc([N+](=O)[O-])cc2)cc1,Potency,[1],inactive
same,Potency,[2],inactive
NS(=O)(=O)c1ccc(Cl)c(S(N)(=O)=O)c1,Potency,[1],inactive
same,Potency,[2],inactive
O=C(CCCN1CC=C(n2c(=O)[nH]c3ccccc32)CC1)c1ccc(F)cc1,Potency,[1],inactive
same,Potency,[2],inactive
same,outcome,[3],inactive
same,outcome,[4],inactive
same,outcome,[5],inactive
same,outcome,[6],inactive
Cc1ccccc1OCC(O)CO (centres undefined),Potency,[1],inactive
same,Potency,[2],inactive
Oc1ccc(Cl)cc1Cc1cc(Cl)ccc1O,Potency,[2],inactive
CN(Cc1ccc(C(C)(C)C)cc1)Cc1cccc2ccccc12,Potency,[1],inactive
same,Potency,[2],inactive
NS(=O)(=O)Cc1noc2ccccc12,Potency,[1],inactive
same,Potency,[2],inactive
CN(CCCN1c2ccccc2CCc2ccccc21)CC(=O)c1ccc(Cl)cc1,Potency,[1],inactive
same,Potency,[2],inactive
Nc1ccc(S(=O)(=O)Nc2cnc3ccccc3n2)cc1,Potency,[1],inactive
same,Potency,[2],inactive
Cc1cc(C)cc(OCC2CNC(=O)O2)c1 (centres undefined),Potency,[2],inactive
COc1ccc(C(Cl)=C(c2ccc(OC)cc2)c2ccc(OC)cc2)cc1,Potency,[1],inactive
same,Potency,[2],inactive
CC[C@]12CCCN3CCc4c(n(c5ccccc45)C(=O)C1)[C@@H]32,Potency,[1],inactive
same,Potency,[2],inactive
same,outcome,[3],inactive
same,outcome,[4],inactive
same,outcome,[5],inactive
same,outcome,[6],inactive
O=C(O)CCNC(=O)c1ccccc1,Potency,[2],inactive
CN(C)CCOC(=O)C(c1ccccc1)C1(O)CCCC1 (centres undefined),Potency,[1],inactive
same,Potency,[2],inactive
Cc1c[nH]c2ccccc12,Potency,[1],inactive
same,Potency,[2],inactive
CCOC(=O)c1c(N)sc2c1CCN(Cc1ccccc1)C2,Potency,[2],inactive
CC(=O)Nc1ccc(OC(=O)c2ccccc2OC(C)=O)cc1,Potency,[1],inactive
same,Potency,[2],inactive
CCN1CCN(C(=O)N[C@@H](C(=O)N[C@@H]2C(=O)N3C(C(=O)O)=C(CSc4nnnn4C)CS[C@H]23)c2ccc(O)cc2)C(=O)C1=O,Potency,[1],11.4 µM (active)
same,Potency,[2],inactive
CCCCNc1ccc(C(=O)OCCOCCOCCOCCOCCOCCOCCOCCOCCOC)cc1,Potency,[1],inactive
same,Potency,[2],inactive
CN1CCC(OC(c2ccccc2)c2ccccc2)CC1,Potency,[1],inactive
same,Potency,[2],inactive
O=C1[C@H](CC[C@H](O)c2ccc(F)cc2)[C@@H](c2ccc(O)cc2)N1c1ccc(F)cc1,Potency,[1],inactive
same,Potency,[2],inactive
same,outcome,[3],inactive
same,outcome,[4],inactive
same,outcome,[5],inactive
same,outcome,[6],inactive
Nc1nc(-c2ccccc2)c(Br)c(=O)[nH]1,Potency,[1],inactive
same,Potency,[2],inactive
CCN(CC)CCOC(=O)C(Cc1cccc2ccccc12)CC1CCCO1 (centres undefined),Potency,[1],inactive
same,Potency,[2],inactive
CN(C)CCOC(c1ccc(Cl)cc1)c1ccccn1 (centres undefined),Potency,[1],inactive
same,Potency,[2],inactive
C#C[C@]1(O)CC[C@H]2[C@@H]3CCc4cc(OC)ccc4[C@H]3CC[C@@]21C,Potency,[1],inactive
same,Potency,[2],inactive
CCCCC(CC)COC(=O)/C=C/c1ccc(OC)cc1 (centres undefined),Potency,[2],inactive
CCOC(=O)Nc1ccc2c(c1)N(C(=O)CCN1CCOCC1)c1ccccc1S2,Potency,[1],inactive
same,Potency,[2],inactive
CCOc1ccccc1OCCN[C@H](C)Cc1ccc(OC)c(S(N)(=O)=O)c1,Potency,[2],inactive
CC1CCc2c(N3CCC(O)CC3)c(F)cc3c(=O)c(C(=O)O)cn1c23 (centres undefined),Potency,[1],inactive
same,Potency,[2],inactive
COc1cc(O)c(C(=O)c2ccccc2)cc1S(=O)(=O)O,Potency,[1],inactive
same,Potency,[2],inactive
C=C[C@H]1CN2CC[C@H]1C[C@H]2[C@H](O)c1ccnc2ccc(OC)cc12,outcome,[3],inactive
same,outcome,[4],inactive
same,outcome,[5],inactive
same,outcome,[6],inactive
